Our source for the Potency and outcome values is PubChem BioAssay (Tox21).

Structures are written as SMILES. Results filed as inconclusive are left out. Values without a mark were called inactive. Activity calls are given as the source filed them. Unless noted, the call rests on the fitted dose curve; in most records, active means well fitted curve in the direction sought with a large enough effect in the repeat runs; inconclusive means weak or mixed curves; inactive means no such curve, though single readings can be large; an effect the other way counts as inactive or inconclusive.

The target in assay [1] is Aryl hydrocarbon receptor (Homo sapiens) (UniProt P35869). Put plainly: qHTS assay to identify small molecule that activate the aryl hydrocarbon receptor (AhR) signaling pathway (AID 743085). Further: nearly all actives have a fitted effect of over 15% in size. Further: potency means the concentration at half of the fitted maximal effect.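 On activation: HG2L7.5c1 human HepG2 liver cells with stably integrated DRE-driven firefly reporter; series mostly up to about 70 µM.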 The method in brief: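 Measured in HG2L7.5c1 cells: CellTiter-Fluor signal (30 min incubation, 37C) for viability, then luciferase luminescence (30 min, room temperature). Compound contact time was 24 h at 37C, following a 5 h pre-incubation.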

A short description of assay [2]: qHTS assay to identify small molecule that activate the aryl hydrocarbon receptor (AhR) signaling pathway - cell viability counter screen (AID 743086).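 Further: HepG2 liver cells carrying the AhR DRE luciferase reporter; series mostly up to about 70 µM; nearly all actives have a fitted effect of over 45% in size.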 The method in brief:
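HepG2-AhR-luc (HG2L7.5c1) cells, 4000/well, were preincubated 5 h at 37C, exposed to compound in qHTS format for 24 hr at 37C, then given CellTiter-Fluor for 30 min; viability was read as fluorescence in the reporter wells.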
(In general: In qHTS, concentration-response curves come from the screen itself.)

Assay [3] addresses Peroxisome proliferator-activated receptor gamma (Homo sapiens) (UniProt P37231). Put plainly: qHTS assay to identify small molecule agonists of the peroxisome proliferator-activated receptor gamma (PPARg) signaling pathway (AID 743094; active means well fitted activation curve with a large enough effect in the signal ratio in the repeat runs, not every such curve was filed as active; the % refers to the signal ratio). A digest of the protocol: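 HEK293H PPARg-bla cells, 5 h settle at 37C/5% CO2; compound (DMSO) 17 h, 37C; B/G FRET substrate 1 h RT; fluorescence intensity read-out. qHTS format.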

For assay [4] the target is unchanged. Kind of assay: qHTS assay to identify small molecule antagonists of the peroxisome proliferator-activated receptor gamma (PPARg) signaling pathway (AID 743191; calls by dose curve; further: series mostly up to about 63 µM; nearly all actives have a fitted effect of over 30% in size). The method in brief:
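GeneBLAzer PPARg UAS-bla HEK293H cells carrying a UAS-driven beta-lactamase reporter were plated at 3000 cells/well, preincubated 5 h at 37C, then given compound for 17 h at 37C; LiveBLAzer B/G FRET substrate was read after 1 h at room temperature.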

Assay [5] in a line: qHTS assay to identify small molecule antagonists of the peroxisome proliferator-activated receptor gamma (PPARg) signaling pathway - cell viability counter screen (AID 743194). Further: nearly all actives have a fitted effect of over 55% in size. The method in brief:
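PPARg-UAS-bla HEK293H cells were plated, rested 5 h at 37 C, then treated with compounds plus rosiglitazone (50 nM final) for 17 h at 37 C; viability was then read by CellTiter-Glo luminescence after 30 min at room temperature.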

A short description of assay [6]: qHTS assay for small molecule agonists of the antioxidant response element (ARE) signaling pathway (AID 743202; active means well fitted activation curve with a large enough effect in the signal ratio in the repeat runs, not every such curve was filed as active; the % refers to the signal ratio). A digest of the protocol: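 Following a 16 h, 37 C exposure of reporter HepG2 cells (ARE-driven beta-lactamase, 2,000 cells/well) to compounds, FRET substrate was applied for 2 h at room temperature and fluorescence intensity recorded.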
Assay [7] is described as follows: qHTS assay for small molecule agonists of the antioxidant response element (ARE) signaling pathway - cell viability counter screen (AID 743203; calls by dose curve; further: nearly all actives have a fitted effect of over 55% in size). The method in brief: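 Luminescence read-out (CellTiter-Glo, 30 min at room temperature) measured cell viability in the same wells as the ARE beta-lactamase reporter. HepG2 ARE-bla cells were treated with compounds for 16 hrs at 37C/5% CO2.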

Assay [8] can be described thus: qHTS assay to identify small molecule agonists of the peroxisome proliferator-activated receptor delta (PPARd) signaling pathway - cell viability counter screen (AID 743211). Further: nearly all actives have a fitted effect of over 55% in size. The method in brief:
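Following 5 h plating at 37 C and 5% CO2, PPARd UAS-bla HEK293H cells took up test compounds for 17 h. Viability was quantified by luminescence 30 min after CellTiter-Glo addition at room temperature.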

For assay [9], the target named is Peroxisome proliferator-activated receptor delta (Homo sapiens) (UniProt Q03181). Put plainly: qHTS assay to identify small molecule agonists of the peroxisome proliferator-activated receptor delta (PPARd) signaling pathway (AID 743212; calls by dose curve). A digest of the protocol: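 Beta-lactamase reporter read by fluorescence (LiveBLAzer B/G FRET, 2 h, room temperature). Test agents, in DMSO, incubated at 37 C with PPARd-bla HEK293H cells.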

For assay [10] the target is unchanged. Put plainly: qHTS assay to identify small molecule antagonists of the peroxisome proliferator-activated receptor delta (PPARd) signaling pathway (AID 743215; active means well fitted inhibition curve with a large enough effect in the signal ratio in the repeat runs, not every such curve was filed as active; the % refers to the signal ratio;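 further: cells stimulated with agonist L165041 at 300 nM final during compound exposure; series mostly up to about 62 µM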). The method in brief:
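HEK293H GeneBLAzer PPARd UAS-bla reporter cells; cpd + L165041 300 nM final, 17 h 37 C; LiveBLAzer B/G FRET substrate 2 h RT; fluorescence intensity read-out. Antagonist mode.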

Assay [11] can be described thus: qHTS assay to identify small molecule antagonists of the farnesoid-X-receptor (FXR) signaling pathway - cell viability counter screen (AID 743221; active means well fitted cell-killing curve with a large enough effect in the repeat runs, not every such curve was filed as active; further: nearly all actives have a fitted effect of over 50% in size). A digest of the protocol:
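Compound effects on cell number were measured as CellTiter-Glo luminescence in HEK 293T cells expressing FXR-UAS-bla, after 16 h at 37 C with 50 uM CDCA (final).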

Assay [12] is described as follows: qHTS assay to identify small molecule agonists of the vitamin D receptor (VDR) signaling pathway - cell viability counter screen (AID 743224). Further: series mostly up to about 63 µM; nearly all actives have a fitted effect of over 50% in size. The method in brief:
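Cytotoxicity counter screen: VDR-bla cells, 16 h compound exposure at 37C, 5% CO2; CellTiter-Glo luminescence, 30 min RT, same wells as bla read.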

Assay [13] in a line: qHTS assay to identify small molecule agonists of the farnesoid-X-receptor (FXR) signaling pathway - cell viability counter screen (AID 743218). Further: nearly all actives have a fitted effect of over 45% in size. The method in brief:
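Luminescence from CellTiter-Glo, read after 30 min at RT, reports viability of GeneBLAzer FXR-UAS-bla HEK 293T cells treated 16 h with compounds in the wells used for the beta-lactamase reporter.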

Assay [14] has as its target Vitamin D3 receptor (Homo sapiens) (UniProt P11473). Put plainly: qHTS assay to identify small molecule agonists of the vitamin D receptor (VDR) signaling pathway (AID 743222; calls by dose curve). The method in brief: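 Beta-lactamase reporter readout (LiveBLAzer B/G FRET, 2 h RT) in VDR-bla cells after 16 h compound treatment at 37C, 5% CO2; cells pre-incubated 4 h before pin transfer of DMSO solutions.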

Assay [15] has the same target. Kind of assay: qHTS assay to identify small molecule antagonists of the vitamin D receptor (VDR) signaling pathway (AID 743223; active means well fitted inhibition curve with a large enough effect in the signal ratio in the repeat runs, not every such curve was filed as active; the % refers to the signal ratio). A digest of the protocol:
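Beta-lactamase activity in VDR-bla cells is measured by FRET substrate fluorescence (2 h, room temperature) after cells spend 16 h at 37C with test compound and 3 nM final 1alpha,25-dihydroxyvitamin D3.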

A short description of assay [16]: qHTS assay for small molecule activators of the heat shock response signaling pathway - cell viability counter screen (AID 743209). Further: nearly all actives have a fitted effect of over 50% in size. A digest of the protocol: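 HSE-bla HeLa; 1500 cells/well; overnight 37 C, 5% CO2; compound 5 h 37 C; LiveBLAzer B/G substrate 2.5 h RT; CellTiter-Glo 30 min RT; luminescence.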
Assay [17] in a line: qHTS assay for small molecule activators of the heat shock response signaling pathway (AID 743210; active means well fitted activation curve with a large enough effect in the signal ratio in the repeat runs, with a control signal flat, not every such curve was filed as active; the % refers to the signal ratio; further: series mostly up to about 63 µM). The method in brief: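 Heat shock element–beta-lactamase HeLa reporter cells; qHTS with compounds for 5 h at 37 C; detection by FRET substrate fluorescence after 2.5 h at RT.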
Assay [18] can be described thus: qHTS assay to identify small molecule antagonists of the peroxisome proliferator-activated receptor delta (PPARd) signaling pathway - cell viability counter screen (AID 743213). Further: nearly all actives have a fitted effect of over 50% in size. A digest of the protocol: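 Same-well viability: cells pre-incubated 5 h, dosed with compound plus 300 nM L165041, kept 17 h at 37 C, FRET substrate 2 h RT, then CellTiter-Glo 30 min RT and luminescence.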

The target of assay [19] is Bile acid receptor (Homo sapiens) (UniProt Q96RI1). Put plainly: qHTS assay to identify small molecule antagonists of the farnesoid-X-receptor (FXR) signaling pathway (AID 743217; active means well fitted inhibition curve with a large enough effect in the signal ratio in the repeat runs, not every such curve was filed as active; the % refers to the signal ratio). The method in brief: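 Read-out: beta-lactamase FRET fluorescence (LiveBLAzer B/G substrate, 2 h, room temperature) in GeneBLAzer FXR-UAS-bla HEK 293T cells. Compounds were co-dosed with 50 uM chenodeoxycholic acid (final) and incubated 16 h at 37 °C.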

The target is the same in assay [20]. Kind of assay: qHTS assay to identify small molecule agonists of the farnesoid-X-receptor (FXR) signaling pathway (AID 743220; active means well fitted activation curve with a large enough effect in the signal ratio in the repeat runs, not every such curve was filed as active; the % refers to the signal ratio). The method in brief: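 FXR-UAS-bla HEK 293T cells carrying a UAS-driven beta-lactamase reporter were plated for 5 h at 37C/5% CO2, then exposed to DMSO-dissolved Tox21 10K compounds for 16 h at 37C. A LiveBLAzer B/G FRET substrate was loaded for 2 h at room temperature before fluorescence reading.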

Chain of Bile acid receptor (Homo sapiens) (Q96RI1 whole entry, looked up): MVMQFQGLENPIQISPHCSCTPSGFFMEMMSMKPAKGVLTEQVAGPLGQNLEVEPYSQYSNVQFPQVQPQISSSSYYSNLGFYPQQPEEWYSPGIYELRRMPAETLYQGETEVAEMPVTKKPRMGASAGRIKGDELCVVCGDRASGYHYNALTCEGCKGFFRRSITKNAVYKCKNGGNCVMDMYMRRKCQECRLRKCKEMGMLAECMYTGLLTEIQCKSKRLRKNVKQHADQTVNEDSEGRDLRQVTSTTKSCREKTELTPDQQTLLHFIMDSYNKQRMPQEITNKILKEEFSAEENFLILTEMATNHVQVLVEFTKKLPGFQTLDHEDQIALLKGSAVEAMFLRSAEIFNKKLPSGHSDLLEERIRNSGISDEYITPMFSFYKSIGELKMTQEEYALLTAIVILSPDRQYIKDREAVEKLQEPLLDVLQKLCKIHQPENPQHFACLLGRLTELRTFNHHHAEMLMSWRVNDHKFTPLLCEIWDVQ
Chain of Vitamin D3 receptor (Homo sapiens) (P11473 whole entry, looked up): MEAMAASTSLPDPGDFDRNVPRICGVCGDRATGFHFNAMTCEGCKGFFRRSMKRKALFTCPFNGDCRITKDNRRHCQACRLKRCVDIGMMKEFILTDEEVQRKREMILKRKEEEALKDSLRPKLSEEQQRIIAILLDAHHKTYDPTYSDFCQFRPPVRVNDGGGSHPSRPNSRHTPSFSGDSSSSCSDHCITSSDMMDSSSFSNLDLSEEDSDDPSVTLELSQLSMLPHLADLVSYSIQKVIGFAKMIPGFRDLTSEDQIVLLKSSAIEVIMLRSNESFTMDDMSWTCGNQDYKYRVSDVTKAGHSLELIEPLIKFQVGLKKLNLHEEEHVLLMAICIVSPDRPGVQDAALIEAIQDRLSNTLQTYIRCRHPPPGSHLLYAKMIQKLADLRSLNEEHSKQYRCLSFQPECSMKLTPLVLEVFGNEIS
Chain of Peroxisome proliferator-activated receptor delta (Homo sapiens) (Q03181 whole entry, looked up): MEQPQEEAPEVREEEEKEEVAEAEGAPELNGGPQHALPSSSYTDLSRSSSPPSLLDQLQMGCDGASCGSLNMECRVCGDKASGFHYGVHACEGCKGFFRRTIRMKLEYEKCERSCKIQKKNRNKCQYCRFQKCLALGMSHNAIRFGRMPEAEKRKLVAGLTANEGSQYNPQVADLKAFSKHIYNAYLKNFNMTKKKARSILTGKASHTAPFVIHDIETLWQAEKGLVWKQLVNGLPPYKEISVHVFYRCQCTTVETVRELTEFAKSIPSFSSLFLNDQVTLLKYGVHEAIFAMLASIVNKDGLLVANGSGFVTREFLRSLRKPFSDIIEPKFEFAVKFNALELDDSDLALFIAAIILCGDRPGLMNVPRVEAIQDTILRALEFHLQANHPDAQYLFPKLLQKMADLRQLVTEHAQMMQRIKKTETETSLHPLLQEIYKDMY
Chain of Aryl hydrocarbon receptor (Homo sapiens) (P35869 whole entry, looked up): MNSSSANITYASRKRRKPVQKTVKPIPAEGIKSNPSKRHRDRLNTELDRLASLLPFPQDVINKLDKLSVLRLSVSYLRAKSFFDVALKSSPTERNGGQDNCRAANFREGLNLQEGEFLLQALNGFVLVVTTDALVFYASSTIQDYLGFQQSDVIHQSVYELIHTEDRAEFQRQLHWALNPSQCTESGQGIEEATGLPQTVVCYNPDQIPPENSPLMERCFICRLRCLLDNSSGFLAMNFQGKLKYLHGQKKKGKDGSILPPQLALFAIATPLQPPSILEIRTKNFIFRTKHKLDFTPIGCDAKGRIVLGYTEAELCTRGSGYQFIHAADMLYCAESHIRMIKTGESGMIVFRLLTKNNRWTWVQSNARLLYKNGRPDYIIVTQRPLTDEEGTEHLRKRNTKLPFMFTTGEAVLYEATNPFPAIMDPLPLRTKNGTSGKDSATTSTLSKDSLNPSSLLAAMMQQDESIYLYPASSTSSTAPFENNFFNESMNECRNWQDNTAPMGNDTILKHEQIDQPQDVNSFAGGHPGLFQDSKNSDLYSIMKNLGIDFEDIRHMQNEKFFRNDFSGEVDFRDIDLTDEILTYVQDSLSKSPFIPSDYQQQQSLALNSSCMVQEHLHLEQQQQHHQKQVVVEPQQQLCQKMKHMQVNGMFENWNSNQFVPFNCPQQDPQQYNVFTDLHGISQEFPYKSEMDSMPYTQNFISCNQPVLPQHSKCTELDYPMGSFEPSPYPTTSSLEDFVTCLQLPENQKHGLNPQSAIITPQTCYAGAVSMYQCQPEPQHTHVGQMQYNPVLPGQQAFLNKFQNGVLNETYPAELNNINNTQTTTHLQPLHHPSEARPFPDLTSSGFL
Chain of Peroxisome proliferator-activated receptor gamma (Homo sapiens) (P37231 whole entry, looked up): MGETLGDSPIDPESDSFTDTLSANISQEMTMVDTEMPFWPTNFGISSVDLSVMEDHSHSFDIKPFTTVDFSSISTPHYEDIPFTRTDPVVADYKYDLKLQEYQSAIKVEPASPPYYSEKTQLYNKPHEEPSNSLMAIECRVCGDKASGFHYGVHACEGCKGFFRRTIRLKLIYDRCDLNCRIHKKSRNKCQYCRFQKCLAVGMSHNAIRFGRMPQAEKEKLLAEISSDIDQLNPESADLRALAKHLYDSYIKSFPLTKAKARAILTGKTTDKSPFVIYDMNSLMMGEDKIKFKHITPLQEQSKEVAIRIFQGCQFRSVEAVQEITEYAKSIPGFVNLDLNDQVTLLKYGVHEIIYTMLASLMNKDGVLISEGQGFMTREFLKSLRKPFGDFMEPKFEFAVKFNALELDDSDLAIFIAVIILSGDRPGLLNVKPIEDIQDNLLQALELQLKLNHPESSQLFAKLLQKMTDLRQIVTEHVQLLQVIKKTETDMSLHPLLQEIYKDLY

As to `OCCN1CCOCC1`, the Potency result in assay [1], in [2], in [3] and in assay [6] was “inactive” each time. The outcome in [4], in assay [5], in assay [7], in [8], in assay [9] and in assay [10] was inactive. Moreover, the call in [11] and in assay [12] was inactive.

`C=CCN1C[C@H](C(=O)N(CCCN(C)C)C(=O)NCC)C[C@@H]2c3cccc4[nH]cc(c34)C[C@H]21`: the Potency result in [1], in assay [2], in assay [3] and in [6] was “inactive” throughout. Also, the compound was classed as inactive in [4], in [5], in assay [7], in assay [9], in assay [13] and in assay [11]. Moreover, the compound was classed as inactive in assay [14], in assay [15] and in assay [12].

Consider `CN(C)CCN(C)CCO`, for which the Potency entry in assay [1], in [2], in [3] and in assay [16] was “inactive” in each case. Also, the call in [4], in [5], in assay [7], in assay [17], in assay [8] and in assay [18] was inactive. Besides, the outcome in assay [19], in assay [13], in [20], in assay [14], in [15] and in [12] was inactive.

In the case of `c1ccc2cnccc2c1`, the Potency result in assay [1], in assay [2], in assay [3] and in assay [16] was “inactive” each time. The compound was classed as inactive in assay [4], in assay [5], in assay [7], in [17], in assay [8] and in assay [9]. The compound was called inactive in assay [18], in assay [13], in [14] and in assay [12].

As to `CCCCOCC(C)O` (stereo unspecified), the Potency result in assay [1], in [2], in assay [3] and in assay [16] was “inactive” in each case. Also, the compound was classed as inactive in assay [4], in [5], in [7], in [17], in [8] and in assay [18]. The compound was called inactive in assay [13], in assay [11], in [14] and in assay [12].

On to `O=C(O)CSCC(=O)NC1CCSC1=O` (stereo unspecified), for which the Potency result in [1], in assay [2], in [3] and in assay [6] was “inactive” throughout. Moreover, the outcome in assay [4], in assay [5], in assay [7], in assay [17], in assay [9] and in assay [18] was inactive. Also, the outcome in assay [10], in [19], in assay [13], in [20], in [11] and in [14] was inactive. The compound was called inactive in assay [12].

For the compound `CC1(C)CC(OC(=O)CCCCCCCCC(=O)OC2CC(C)(C)NC(C)(C)C2)CC(C)(C)N1`, the Potency entry in assay [1], in assay [2] and in assay [3] was “inactive” each time. Also, the call in [4], in [5], in [7], in assay [17], in [8] and in [9] was inactive. Further, the result in [13], in [11], in assay [14], in assay [15] and in assay [12] was inactive.

For the compound `ONc1ccccc1`, in assay [1], the Potency is 60.5 µM (active). Also, the Potency entry in assay [2], in [3] and in [16] was “inactive” throughout. Besides, the call in [4], in assay [5], in assay [7], in assay [8], in assay [9] and in [18] was inactive. Besides, the compound was called inactive in assay [13], in [11], in assay [14] and in assay [15].

Regarding `Cc1ccc(C)c([N+](=O)[O-])c1`, the Potency entry in assay [1], in assay [2], in [3] and in assay [16] was “inactive” throughout. In addition, the result in assay [4], in assay [5], in assay [7], in assay [17], in assay [8] and in [9] was inactive. The call in assay [18], in assay [10], in [13], in assay [11], in [14] and in [15] was inactive. In addition, the compound was called inactive in [12].
